Source: PubChem BioAssay
Several values for one entry are separate records, joined by “and”; a condition that tells them apart may be missing. Equal entries are not always repeated. A number with no mark means an inactive call. Activity calls are given as the source filed them.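 How the source made its calls: active means inhibition at or above 50% relative to wild type and mutant plate controls; inactive means inhibition below 50%.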

Assay: loss of swimming-algae plug formation – whole organism, Chlamydomonas reinhardtii, WT vs cilia-less mutant, absorbance, 96-well, primary screen (AID 463189);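 further: 0% = wild type cc124 cells in DMSO and 100% = ciliumless bld1 mutant cells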
Conditions: Chlamydomonas reinhardtii gravitaxis, OD600 absorbance, 2 days; at 10 µM; hits give high values

SMILES | inhibition
CC[C@@]1(O)C(=O)OCc2c1cc1n(c2=O)Cc2cc3ccccc3nc2-1 | 23.3%
Clc1cc(I)cc(Cl)c1NC1=NCCN1 | 9.51%
CC(=O)[C@H]1CCC2C3CC[C@H]4C[C@H](O)CC[C@]4(C)C3CC[C@@]21C (stereo partly drawn) | 0.863%
NCC(CP(=O)(O)O)c1ccc(Cl)cc1 (stereo not drawn) | -3.38%
CC(=O)OCC1=C(C(=O)[O-])N2C(=O)[C@@H](NC(=O)CCC[C@@H](N)C(=O)[O-])[C@H]2SC1.[Zn+2] | 3.46%
CCNC(=O)[C@H]1O[C@@H](n2cnc3c(N)ncnc32)C(O)[C@H]1O (stereo partly drawn) | -1.46%
CP(=O)(O)C1=CCNCC1 | 10%
NCC(O)c1ccc(O)cc1 (stereo not drawn) | 5.37%
O=C(OC1CCN(CCCl)CC1)C(c1ccccc1)c1ccccc1 | -11.2%
C=C(C)[C@H]1CN[C@H](C(=O)O)[C@H]1CC(=O)O | -2.25%
CP(=O)(O)CCCN | 3.64%
S=C=Nc1cccc(C2(N3CCCCC3)CCCCC2)c1 | 10.2%
CCN1C[C@]2(C)CC[C@H](O)[C@@]34C5C[C@@H]6[C@@H](OC)C[C@@](O)(C5[C@H]6O)[C@@H](CC23)C14 (stereo partly drawn) | 7.34%
N[C@@H](Cn1cc(I)c(=O)[nH]c1=O)C(=O)O | 9.47%
C[N+]1(C)CCC(OC(=O)C(c2ccccc2)c2ccccc2)CC1 | -7.08%
NCCc1c[nH]c2ccc(O)cc12 | -4.38%
CC1Cc2cc3c(cc2C(c2ccc(N)cc2)=NN1)OCO3 (stereo not drawn) | 0.595%
N#CC(=Cc1ccc(O)c(O)c1)C(N)=S | 10.3%
C[C@@H]1O[C@@H](O[C@H]2C[C@@H](O)[C@]3(CO)[C@@H]4C(CC[C@]3(O)C2)[C@@]2(O)CC[C@H](C3COC(=O)C3)[C@@]2(C)C[C@H]4O)[C@H](O)[C@H](O)[C@H]1O (stereo partly drawn) | 0.796%

SMILES | inhibition
COc1cc(CC(C)N)c(OC)cc1I (stereo not drawn) | -7.42%
CCCN1CCC[C@@H]2Cc3nc(N)ncc3C[C@H]21 | 4.12%
OC1CCCCC1N1CCC(c2ccccc2)CC1 (stereo not drawn) | 3.25%
C#CCN[C@H](C)Cc1ccccc1 | 20.4%
N#CC(C#N)=Cc1cc(O)c(O)c(O)c1 | 7.39%
NCc1cc(=O)[nH]o1 | 5.71%
Clc1ccc(C(c2ccc(Cl)cc2)n2cc[n+](CC(OCc3ccc(Cl)cc3Cl)c3ccc(Cl)cc3Cl)c2)cc1 (stereo not drawn) | 133% (active)
NC(=O)c1cc(N2CC2)c([N+](=O)[O-])cc1[N+](=O)[O-] | -4%
CCCCCCCCCCCCCC(=O)O[C@@H]1[C@@H](C)[C@@]2(O)[C@@H](C=C(CO)C[C@@]3(O)C(=O)C(C)=C[C@@H]23)C2C(C)(C)[C@@]21OC(C)=O (stereo partly drawn) | -13.4%
O=C(CCCN1CCC2(CC1)C(=O)N(CCc1ccc(N=C=S)cc1)CN2c1ccccc1)c1ccc(F)cc1 | 2.53%
COc1ccc2[nH]c3c(c2c1)CCNC3 | -4.14%
CCS(=O)(=O)Nc1cccc(C(=C2CCCCC2)c2cnc[nH]2)c1 | 2.69%
CCC1(C2=NCCN2)Cc2ccccc2O1 (stereo not drawn) | -5.93%
CCCn1c(C)c(C(=O)c2ccc3ccccc3c2)c2ccccc21 | 18.5%
CCn1cc(C(=O)O)c(=O)c2ccc(C)nc21 | -5.13% and 33.3%
CCCN1CCC[C@H](c2cccc(O)c2)C1 | 0.621%
CCOC(=O)c1ncn2c1[C@@H]1CCCN1C(=O)c1cc(OC)ccc1-2 | 6.1%
CN1C[C@@H](CS(=O)(=O)N(C)C)C[C@@H]2c3cccc4c3c(cn4C)C[C@H]21 | 4.5%
NCCc1c[nH]c2ccc(C(N)=O)cc12 | 4.98%
